# Data published in ChEMBL document CHEMBL2218924, “A broad activity screen in support of a chemogenomic map for kinase signalling research and drug discovery” (Biochem J, 2013).
# Target: AMP-activated protein kinase, AMPK (Homo sapiens) (UniProt P54646+O43741+P54619+Q9UGJ0+Q9Y478+Q13131+Q9UGI9)
# Conditions: at 10 µM
row,SMILES,residual activity [%]
1,C[C@@H](N)[C@H]1CC[C@H](C(=O)Nc2ccncc2)CC1,83
2,c1ccc(-c2n[nH]c3c2oc2ccccc23)cc1,47
3,COc1cc2ncc(-c3ccccc3)nc2cc1OC,75
4,Cc1nc(-c2ccccc2)c(-c2ccncc2)o1,114
5,Cc1cc(Nc2nc(-c3ccccc3)nc3ccccc23)n[nH]1,3
6,CCN(CC)C(=O)c1ccc(Nc2nc(OCC3CCCCC3)c3nc[nH]c3n2)cc1,5
7,COc1cc2ncnc(Nc3ccc(O)c(Br)c3)c2cc1OC,52
8,COc1cccc(-c2cc(=O)c3ccccc3o2)c1N,94
9,Oc1n[nH]c2nnc(-c3c(-c4ccccc4)nn4ccccc34)cc12,90
10,CN(C)CCCn1cc(C2=C(c3c[nH]c4ccccc34)C(=O)NC2=O)c2ccccc21,4
11,CO[C@@H]1[C@H](N(C)C(=O)c2ccccc2)C[C@H]2O[C@]1(C)n1c3ccccc3c3c4c(c5c6ccccc6n2c5c31)C(=O)NC4,4
12,COc1ccc(S(=O)(=O)N(CCO)c2ccccc2CN(C)C/C=C/c2ccc(Cl)cc2)cc1,74
13,O=C1NC(=O)c2c1c1c3ccccc3[nH]c1c1[nH]c3cc(Br)ccc3c21,69
14,COc1cc2ncnc(Nc3ccc(NC(=O)c4ccccc4)cc3)c2cc1OC,88
15,NC(=O)c1ccc2[nH]c(-c3ccc(Oc4ccc(Cl)cc4)cc3)nc2c1,40
16,O=Nc1c(-c2c(O)[nH]c3ccccc23)[nH]c2ccccc12,3

row,SMILES,residual activity [%]
1,COc1ccc(OC)c2c(=S)c3ccccc3[nH]c12,87
2,O=C1Nc2ccccc2/C1=C1/Nc2ccccc2/C1=N\OCCC(O)CO (configuration not stated),4
3,c1ccc2c(-c3ccncc3)c[nH]c2c1,85
4,Nc1ccc2ncnc(NCCc3ccc(Oc4ccccc4)cc3)c2c1,42
5,CO[C@H]1C[C@@H]2CC[C@@H](C)[C@@](O)(O2)C(=O)C(=O)N2CCCC[C@H]2C(=O)O[C@H]([C@H](C)C[C@@H]2CC[C@@H](O)[C@H](OC)C2)CC(=O)[C@H](C)/C=C(\C)[C@@H](O)[C@@H](OC)C(=O)[C@H](C)C[C@H](C)/C=C/C=C/C=C/1C,107
6,O=C1Nc2cc(Br)ccc2/C1=C1/Nc2ccccc2/C1=N\O,10
7,Cc1cncc2cccc(S(=O)(=O)N3CCCN(C(=O)CN)C[C@H]3C)c12,45
8,O=[N+]([O-])c1ccc(-c2nc(-c3ccc(F)cc3)c(-c3ccncc3)[nH]2)cc1,91
9,CCOc1cc2ncnc(Nc3cccc(Br)c3)c2cc1OCC,57
10,COc1ccc(C(=O)Nc2sc3c(c2C(N)=O)CCCC3)cc1OC,75
11,N#Cc1cnc2cnc(NCc3cccnc3)cc2c1Nc1ccc(F)c(Cl)c1,-1
12,O=C1c2ccccc2-[n+]2ccc3c([nH]c4ccccc43)c21,93
13,Oc1ccc(Nc2nc(-c3ccc(Cl)cc3)cs2)cc1,100
14,CC(=O)O/N=C1\C(=C2\C(=O)Nc3cc(Br)ccc32)Nc2ccccc21,11
15,CC(C)n1cnc2c(NCc3ccccc3)nc(NCCCO)nc21,90

# Target: T1, NUAK family SNF1-like kinase 1 (Homo sapiens) (UniProt O60285)
# T1 sequence (whole entry): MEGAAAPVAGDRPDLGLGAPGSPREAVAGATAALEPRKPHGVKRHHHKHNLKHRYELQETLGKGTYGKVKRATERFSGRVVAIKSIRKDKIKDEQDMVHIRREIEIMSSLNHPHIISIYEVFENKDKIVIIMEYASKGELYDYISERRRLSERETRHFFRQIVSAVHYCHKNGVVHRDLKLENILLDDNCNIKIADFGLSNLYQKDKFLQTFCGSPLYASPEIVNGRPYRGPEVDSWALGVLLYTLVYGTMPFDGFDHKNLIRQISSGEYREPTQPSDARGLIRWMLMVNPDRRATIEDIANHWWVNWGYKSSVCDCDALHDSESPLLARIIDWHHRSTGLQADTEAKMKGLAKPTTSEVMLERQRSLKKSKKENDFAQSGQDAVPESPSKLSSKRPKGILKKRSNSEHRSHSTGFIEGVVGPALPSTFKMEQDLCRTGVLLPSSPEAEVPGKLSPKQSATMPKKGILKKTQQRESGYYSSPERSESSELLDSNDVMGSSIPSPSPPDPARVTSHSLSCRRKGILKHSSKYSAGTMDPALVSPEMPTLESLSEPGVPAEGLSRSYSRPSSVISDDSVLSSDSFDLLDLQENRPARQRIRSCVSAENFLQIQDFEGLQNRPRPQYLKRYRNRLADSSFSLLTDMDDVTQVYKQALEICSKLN
# Conditions: at 1 µM
row,SMILES,residual activity [%]
1,O=C1Nc2ccc(Br)cc2/C1=C\c1cc2c([nH]1)CCCC2,70
2,C[C@@H](N)[C@H]1CC[C@H](C(=O)Nc2ccncc2)CC1,101
3,c1ccc(-c2n[nH]c3c2oc2ccccc23)cc1,89
4,Cc1nc(-c2ccccc2)c(-c2ccncc2)o1,99
5,Cc1cc(Nc2nc(-c3ccccc3)nc3ccccc23)n[nH]1,3
6,CCN(CC)C(=O)c1ccc(Nc2nc(OCC3CCCCC3)c3nc[nH]c3n2)cc1,2
7,COc1cc2ncnc(Nc3ccc(O)c(Br)c3)c2cc1OC,78
8,COc1cccc(-c2cc(=O)c3ccccc3o2)c1N,109
9,Oc1n[nH]c2nnc(-c3c(-c4ccccc4)nn4ccccc34)cc12,100
10,Cc1cc2ncc(-c3ccccc3)nc2cc1C,92
11,CN(C)CCCn1cc(C2=C(c3c[nH]c4ccccc34)C(=O)NC2=O)c2ccccc21,35
12,CO[C@@H]1[C@H](N(C)C(=O)c2ccccc2)C[C@H]2O[C@]1(C)n1c3ccccc3c3c4c(c5c6ccccc6n2c5c31)C(=O)NC4,7
13,COc1ccc(S(=O)(=O)N(CCO)c2ccccc2CN(C)C/C=C/c2ccc(Cl)cc2)cc1,100
14,O=C1NC(=O)c2c1c1c3ccccc3[nH]c1c1[nH]c3cc(Br)ccc3c21,52
15,NC(=O)c1ccc2[nH]c(-c3ccc(Oc4ccc(Cl)cc4)cc3)nc2c1,98
16,O=Nc1c(-c2c(O)[nH]c3ccccc23)[nH]c2ccccc12,4

row,SMILES,residual activity [%]
1,CC(=O)c1ccc(N2CCOCC2)cc1O,97
2,COc1ccc(OC)c2c(=S)c3ccccc3[nH]c12,103
3,O=C1Nc2ccccc2/C1=C1/Nc2ccccc2/C1=N\OCCC(O)CO (configuration not stated),2
4,c1ccc2c(-c3ccncc3)c[nH]c2c1,97
5,Nc1ccc2ncnc(NCCc3ccc(Oc4ccccc4)cc3)c2c1,108
6,CO[C@H]1C[C@@H]2CC[C@@H](C)[C@@](O)(O2)C(=O)C(=O)N2CCCC[C@H]2C(=O)O[C@H]([C@H](C)C[C@@H]2CC[C@@H](O)[C@H](OC)C2)CC(=O)[C@H](C)/C=C(\C)[C@@H](O)[C@@H](OC)C(=O)[C@H](C)C[C@H](C)/C=C/C=C/C=C/1C,99
7,O=C1Nc2cc(Br)ccc2/C1=C1/Nc2ccccc2/C1=N\O,11
8,Cc1cncc2cccc(S(=O)(=O)N3CCCN(C(=O)CN)C[C@H]3C)c12,95
9,O=[N+]([O-])c1ccc(-c2nc(-c3ccc(F)cc3)c(-c3ccncc3)[nH]2)cc1,103
10,CCOc1cc2ncnc(Nc3cccc(Br)c3)c2cc1OCC,87
11,COc1ccc(C(=O)Nc2sc3c(c2C(N)=O)CCCC3)cc1OC,87
12,O=C1c2ccccc2-[n+]2ccc3c([nH]c4ccccc43)c21,97
13,Oc1ccc(Nc2nc(-c3ccc(Cl)cc3)cs2)cc1,107
14,CC(=O)O/N=C1\C(=C2\C(=O)Nc3cc(Br)ccc32)Nc2ccccc21,56
15,CC(C)n1cnc2c(NCc3ccccc3)nc(NCCCO)nc21,99
